A short description of assay [1]: RPL19A-GFP modulators, yeast TOR pathway, confirmation, cell-based, S. cerevisiae, flow cytometry, cherry picks, mother/daughter gates (AID 2270;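 active = GFP response below 50% of the DMSO control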). The note with it: S. cerevisiae RPL19A-GFP strain, 3 h, at 10 µM, stronger effect = lower value, 100 = same GFP as DMSO wells. For orientation: Flow cytometry measures light scatter and fluorescence of single cells or particles in a stream.

Assay [2] in a line: LAP4-GFP expression modulators in yeast, confirmation, cell-based, cherry picks, flow cytometry, mother/daughter gates (AID 2271;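 active = GFP response above 150% of the DMSO control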;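 also: ratio of sample to DMSO plate mean so 100% equals DMSO level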). The note with it: S. cerevisiae LAP4-GFP strain, 3 h, at 10 µM, stronger effect = higher value, 100 means same as DMSO control.
Assay [3] can be described thus: modulators of MEP2-GFP levels in yeast, confirmation, S. cerevisiae, flow cytometry GFP, cherry picks (AID 2272;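 active = GFP response above 150% of the DMSO control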;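 also: ratio of well signal to plate DMSO mean so 100% equals DMSO level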). The note with it: S. cerevisiae MEP2-GFP strain, 3 h, at 10 µM, stronger effect = higher value.
Assay [4] in a line: AGP1-GFP expression modulators, hit retest, confirmation, cell-based, flow cytometry, S. cerevisiae, cherry picks (AID 2273).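 Also: median GFP channel fluorescence over the whole cell population gate.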 Particulars: S. cerevisiae AGP1-GFP strain, 3 h, at 10 µM.
Assay [5] is described as follows: modulators of CIT2-GFP expression in yeast, confirmation, S. cerevisiae, GFP fusion, cherry picks, mother/daughter gates (AID 2274). The note with it: S. cerevisiae CIT2-GFP strain, flow cytometry, 3 h, at 10 µM, stronger effect = higher value.
Assay [6] in a line: inhibitors of CD8+ T cell-vesicle binding, pilot screen, LFA-1/ICAM-1 modulator project, MLPCN validation set, flow cytometry (AID 2523;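 active = response below a set limit, under 55% cells CD8-positive and vesicle-bound, and CD8 cells' 90th-percentile brightness under 279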;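 as to vesicle binding response: mean PE anti-B7-1 fluorescence of CD8+ cells relative to row control; 100% = QL9-loaded vesicles with DMSO vehicle in the same plate row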). The note with it: 2C mouse CD8+ T cells, at 7 µM, stronger effect = lower value; double positive events: measured here: CD8+/vesicle+ event percentage.
The target of assay [7] is Integrin beta-1 (Homo sapiens) + Integrin alpha-4 (Homo sapiens) (UniProt P13612+P05556). The experiment in a line: inhibition of HUTS-21 binding to VLA-4, pilot screen, VLA-4 allosteric modulator project, U937 cells, HUTS-21 mAb, flow cytometry, validation set (AID 2674;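 active = inhibition above 50%, about 3 SD of the validation set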;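 also: antibody binding induced by the VLA-4 ligand LDV present at three times its Kd; 0% = LDV ligand with antibody and no compound and 100% = antibody without LDV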). The note with it: HUTS-21 LIBS mAb binding, at 6.7 µM, stronger effect = higher value, binding induced by LDV ligand.
Sequence of Integrin beta-1 (Homo sapiens) + Integrin alpha-4 (Homo sapiens) (P05556 whole entry, looked up): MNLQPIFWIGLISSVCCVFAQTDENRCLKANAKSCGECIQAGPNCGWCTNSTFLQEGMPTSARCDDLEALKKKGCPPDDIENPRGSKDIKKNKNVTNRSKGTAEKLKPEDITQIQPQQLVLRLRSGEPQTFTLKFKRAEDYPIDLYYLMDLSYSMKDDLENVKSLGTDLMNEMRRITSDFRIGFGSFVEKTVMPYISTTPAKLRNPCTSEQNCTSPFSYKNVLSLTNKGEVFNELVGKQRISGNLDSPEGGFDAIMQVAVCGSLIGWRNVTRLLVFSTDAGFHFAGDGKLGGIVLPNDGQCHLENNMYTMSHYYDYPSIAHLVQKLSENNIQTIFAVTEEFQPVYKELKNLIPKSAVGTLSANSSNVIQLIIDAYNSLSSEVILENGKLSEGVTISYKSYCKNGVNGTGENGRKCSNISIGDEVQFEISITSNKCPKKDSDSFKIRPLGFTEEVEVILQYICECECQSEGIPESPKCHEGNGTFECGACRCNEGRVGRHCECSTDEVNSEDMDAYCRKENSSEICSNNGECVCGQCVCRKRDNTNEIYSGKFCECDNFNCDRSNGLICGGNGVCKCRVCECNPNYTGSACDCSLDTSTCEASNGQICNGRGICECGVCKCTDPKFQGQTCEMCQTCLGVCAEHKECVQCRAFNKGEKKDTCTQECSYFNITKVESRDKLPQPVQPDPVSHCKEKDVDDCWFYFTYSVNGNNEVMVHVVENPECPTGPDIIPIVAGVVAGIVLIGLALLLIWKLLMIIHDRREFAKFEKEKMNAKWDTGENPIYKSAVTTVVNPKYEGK
Sequence of Integrin beta-1 (Homo sapiens) + Integrin alpha-4 (Homo sapiens) (P13612 whole entry, looked up): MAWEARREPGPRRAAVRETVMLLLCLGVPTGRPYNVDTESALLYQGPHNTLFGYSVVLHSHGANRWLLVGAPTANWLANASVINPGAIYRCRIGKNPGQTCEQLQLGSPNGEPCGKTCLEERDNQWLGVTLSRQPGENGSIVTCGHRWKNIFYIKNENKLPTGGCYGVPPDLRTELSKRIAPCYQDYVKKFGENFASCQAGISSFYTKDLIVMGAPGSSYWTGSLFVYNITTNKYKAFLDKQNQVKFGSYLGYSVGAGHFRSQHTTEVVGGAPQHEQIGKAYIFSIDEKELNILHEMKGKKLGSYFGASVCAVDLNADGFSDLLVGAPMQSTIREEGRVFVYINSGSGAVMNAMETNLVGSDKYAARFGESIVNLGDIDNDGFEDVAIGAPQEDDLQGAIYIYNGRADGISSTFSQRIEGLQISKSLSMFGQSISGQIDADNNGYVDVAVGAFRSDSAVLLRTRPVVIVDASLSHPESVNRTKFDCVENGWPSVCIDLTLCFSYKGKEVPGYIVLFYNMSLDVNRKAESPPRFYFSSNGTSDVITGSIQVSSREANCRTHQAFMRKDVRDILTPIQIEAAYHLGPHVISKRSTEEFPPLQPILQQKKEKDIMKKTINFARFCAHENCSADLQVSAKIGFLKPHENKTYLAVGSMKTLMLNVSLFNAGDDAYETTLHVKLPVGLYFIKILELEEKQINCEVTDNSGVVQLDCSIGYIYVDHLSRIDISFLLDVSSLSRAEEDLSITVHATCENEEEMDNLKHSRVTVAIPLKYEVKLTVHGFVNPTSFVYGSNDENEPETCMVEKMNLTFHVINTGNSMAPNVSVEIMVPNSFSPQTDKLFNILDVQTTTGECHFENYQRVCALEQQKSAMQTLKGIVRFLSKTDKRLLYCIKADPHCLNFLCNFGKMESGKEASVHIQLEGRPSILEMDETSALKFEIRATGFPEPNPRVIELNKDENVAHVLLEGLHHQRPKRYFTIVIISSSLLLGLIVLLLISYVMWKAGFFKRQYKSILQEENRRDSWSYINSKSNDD

A short description of assay [8]: superoxide lowering in aged yeast cells, pilot screen, validation compound set (AID 2706;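 active = superoxide response below 65% of plate, a cut near 3 SD across the whole screen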;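 also: yeast exposed to compound for one week at 30 degrees C before staining; 100% = mean of all compound wells on the same plate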). The note with it: S. cerevisiae aging, superoxide DHE fluorescence; at 10 µM, stronger effect = lower value.
Assay [9] deals with Beta-adrenergic receptor kinase 1 (Homo sapiens) (UniProt P25098). The experiment in a line: GRK2 binders displacing RNA aptamer, biochemical, validation, human GRK2, bead flow cytometry (AID 488806;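 active = aptamer binding inhibition above 30%, about 3 SD of noise from non-fluorescent compounds; inactive = inhibition at or below 30%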). Particulars: bead-bound GRK2, FAM-aptamer displacement, at 10 µM, stronger effect = higher value.
Sequence of Beta-adrenergic receptor kinase 1 (Homo sapiens) (P25098 whole entry, looked up): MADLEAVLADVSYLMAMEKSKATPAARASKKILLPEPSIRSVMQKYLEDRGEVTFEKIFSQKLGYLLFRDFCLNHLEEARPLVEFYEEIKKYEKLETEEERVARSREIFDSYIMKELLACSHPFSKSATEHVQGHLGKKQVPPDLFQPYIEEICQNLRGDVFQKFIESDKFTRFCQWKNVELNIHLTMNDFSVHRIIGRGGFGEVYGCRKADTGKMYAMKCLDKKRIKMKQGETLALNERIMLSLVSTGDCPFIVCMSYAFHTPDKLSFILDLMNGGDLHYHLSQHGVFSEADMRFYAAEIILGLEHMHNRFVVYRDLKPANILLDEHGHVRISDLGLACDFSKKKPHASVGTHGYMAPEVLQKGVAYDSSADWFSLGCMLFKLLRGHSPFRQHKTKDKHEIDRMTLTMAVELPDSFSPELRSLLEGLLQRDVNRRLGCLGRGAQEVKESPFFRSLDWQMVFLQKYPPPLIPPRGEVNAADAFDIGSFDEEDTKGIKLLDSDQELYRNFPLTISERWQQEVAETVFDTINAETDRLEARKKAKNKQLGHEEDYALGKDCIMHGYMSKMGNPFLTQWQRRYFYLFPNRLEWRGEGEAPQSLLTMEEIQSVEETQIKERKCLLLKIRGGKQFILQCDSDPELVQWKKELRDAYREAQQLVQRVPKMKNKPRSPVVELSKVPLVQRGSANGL
The target of assay [10] is Beta-2 adrenergic receptor (Homo sapiens) (UniProt P07550). The experiment in a line: beta2AR agonists driving receptor internalization, pilot screen, cell-based, FAP fluorogen, flow cytometry, validation set (AID 504459;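 active = percent response above 42, roughly 3 SD of non-fluorescent test compounds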;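 also: agonist-driven loss of surface beta2AR via internalization measured by FAP dye flow cytometry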). Particulars: Am2.2-beta2AR cells, FAP surface receptor flow cytometry; at 10 µM; stronger effect = higher value.
Sequence of Beta-2 adrenergic receptor (Homo sapiens) (P07550 whole entry, looked up): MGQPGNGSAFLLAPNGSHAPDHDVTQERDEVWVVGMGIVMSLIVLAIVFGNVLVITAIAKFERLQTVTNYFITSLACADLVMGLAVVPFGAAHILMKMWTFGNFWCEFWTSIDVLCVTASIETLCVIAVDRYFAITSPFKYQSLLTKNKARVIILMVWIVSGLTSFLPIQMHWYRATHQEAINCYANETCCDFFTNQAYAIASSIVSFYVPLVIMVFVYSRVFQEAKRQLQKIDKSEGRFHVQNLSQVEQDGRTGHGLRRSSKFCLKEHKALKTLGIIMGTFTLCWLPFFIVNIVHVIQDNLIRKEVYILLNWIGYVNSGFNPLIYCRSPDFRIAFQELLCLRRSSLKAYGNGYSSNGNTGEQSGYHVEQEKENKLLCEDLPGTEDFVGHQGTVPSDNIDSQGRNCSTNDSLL
Assay [11] has as its target AP-2 complex subunit beta (Homo sapiens) (UniProt P63010). The experiment in a line: inhibitors of arrestin peptide binding to AP2, pilot screen, biochemical, validation set, GST-AP2 beads, flow cytometry (AID 504541;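 active = inhibition above 54%, about 3 SD of non-fluorescent compounds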;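 also: AP2 carries R879A mutation and is captured from E. coli lysate; bead-bound FITC arrestin peptide fluorescence measuring arrestin peptide binding to AP2; 0% = DMSO wells and 100% = excess unlabeled arrestin peptide control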). The note with it: FITC arrestin peptide, at 10 µM, stronger effect = higher value, AP2 beta2 appendage fragment, R879A mutant.
A short description of assay [12]: yeast V-ATPase proton transport modulators, S. cerevisiae, pHLuorin, HTS validation (AID 504600; in the data active = response above about 15%;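 also: plate controls were DMSO for no effect and reference compound for full effect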). The note with it: S. cerevisiae pHLuorin cytosolic pH, at 10 µM, stronger effect = higher value.
Assay [13] concerns anti-desmoglein-3 scFv antibody binding to human DSG3. The experiment in a line: inhibitors of anti-DSG3 scFv binding to DSG3, pilot screen, biochemical, validation compound set, bead-based, flow cytometry (AID 588368;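 active = binding below the plate cutoff, the plate median minus 3 SD, with a reading above zero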;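 also: signal is the median channel fluorescence of bead-bound GFP antibody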). Particulars: Protein G beads, DSG3-Fc, scFv-GFP binding, at 10 µM, stronger effect = lower value.
The nature of assay [14]: inhibitors of fungal efflux pumps CDR1, CDR2, MDR1, pilot screen, validation compound set, multiplex, phenotypic (AID 588506;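 active = efflux inhibition above 0.42, the validation set average plus 4 SD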;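 also: Nile Red retained in cells so higher fluorescence means more efflux inhibition; 0 = negative control wells and 1 = enniatin B 25 µM full block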). Particulars: S. cerevisiae pump-expressing triplex, Nile Red efflux flow cytometry; at 10 µM; stronger effect = higher value; the pumps come from Candida albicans.
The target of assay [15] is ATP-binding cassette sub-family B member 6 (Homo sapiens) (UniProt Q9NP58). The experiment in a line: ABCB6 transporter inhibitors, pilot screen, K562-ABCB6 cells, flow cytometry, validation set (AID 588550;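 active = inhibition above the screen-wide mean plus 3 SD, about 51%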;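 also: 0% = DMSO wells and 100% = benzethonium chloride 70 µM positive control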). Particulars: K562-ABCB6 porphyrin accumulation, 1 h, at 10 µM, stronger effect = higher value.
Sequence of ATP-binding cassette sub-family B member 6 (Homo sapiens) (Q9NP58 whole entry, looked up): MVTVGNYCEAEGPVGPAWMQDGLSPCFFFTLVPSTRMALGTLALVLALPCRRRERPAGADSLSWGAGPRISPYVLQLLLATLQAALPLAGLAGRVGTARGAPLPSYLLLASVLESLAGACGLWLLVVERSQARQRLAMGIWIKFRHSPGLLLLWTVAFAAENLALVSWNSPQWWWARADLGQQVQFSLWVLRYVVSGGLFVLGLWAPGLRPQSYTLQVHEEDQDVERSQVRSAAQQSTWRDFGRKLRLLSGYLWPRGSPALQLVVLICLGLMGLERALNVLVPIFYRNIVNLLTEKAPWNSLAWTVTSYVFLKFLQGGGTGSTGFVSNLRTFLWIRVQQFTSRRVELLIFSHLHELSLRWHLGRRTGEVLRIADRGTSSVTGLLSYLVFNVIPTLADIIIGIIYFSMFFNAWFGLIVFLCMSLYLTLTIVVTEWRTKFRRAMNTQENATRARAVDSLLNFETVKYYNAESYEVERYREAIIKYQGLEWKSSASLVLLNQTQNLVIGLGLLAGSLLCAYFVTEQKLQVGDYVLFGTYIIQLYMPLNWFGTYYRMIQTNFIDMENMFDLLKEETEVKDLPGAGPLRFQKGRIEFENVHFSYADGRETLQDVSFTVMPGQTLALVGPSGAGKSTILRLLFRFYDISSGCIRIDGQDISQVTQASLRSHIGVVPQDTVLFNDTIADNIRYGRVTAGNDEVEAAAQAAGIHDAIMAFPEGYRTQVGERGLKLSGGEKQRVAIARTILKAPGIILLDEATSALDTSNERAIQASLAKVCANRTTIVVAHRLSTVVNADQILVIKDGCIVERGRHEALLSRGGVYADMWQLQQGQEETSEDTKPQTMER
Assay [16] in a line: promoters of myeloid differentiation in arrested cells, primary screen, cell-based, GFP/MAC1 double positive, flow cytometry, validation set (AID 588685;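 active = differentiation response of at least 50%, scaled between solvent and reference control, from cells with both markers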;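 also: compound exposure lasts four days before antibody staining and flow analysis; 0% = DMSO wells and 100% = 5 µM fulvestrant positive control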). Particulars: ER-HoxA9 marrow cells, stronger effect = higher value, normalized: vehicle 0, fulvestrant 100.
Where [17] appears, read: measured here: daughter cell gate.
[18] abbreviates: measured here: mother cell gate.

For orientation: inhibition means the relative decrease from the control value, in per cent.

The source made the active and inactive calls.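 The calls were made as follows, unless noted: active = GFP response above 150% of the DMSO level; inconclusive = fewer than 70 events counted for a yeast strain; inactive = the rest.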

Sequence of AP-2 complex subunit beta (Homo sapiens) (P63010 whole entry, looked up, the tested form may be a part, one chain of several): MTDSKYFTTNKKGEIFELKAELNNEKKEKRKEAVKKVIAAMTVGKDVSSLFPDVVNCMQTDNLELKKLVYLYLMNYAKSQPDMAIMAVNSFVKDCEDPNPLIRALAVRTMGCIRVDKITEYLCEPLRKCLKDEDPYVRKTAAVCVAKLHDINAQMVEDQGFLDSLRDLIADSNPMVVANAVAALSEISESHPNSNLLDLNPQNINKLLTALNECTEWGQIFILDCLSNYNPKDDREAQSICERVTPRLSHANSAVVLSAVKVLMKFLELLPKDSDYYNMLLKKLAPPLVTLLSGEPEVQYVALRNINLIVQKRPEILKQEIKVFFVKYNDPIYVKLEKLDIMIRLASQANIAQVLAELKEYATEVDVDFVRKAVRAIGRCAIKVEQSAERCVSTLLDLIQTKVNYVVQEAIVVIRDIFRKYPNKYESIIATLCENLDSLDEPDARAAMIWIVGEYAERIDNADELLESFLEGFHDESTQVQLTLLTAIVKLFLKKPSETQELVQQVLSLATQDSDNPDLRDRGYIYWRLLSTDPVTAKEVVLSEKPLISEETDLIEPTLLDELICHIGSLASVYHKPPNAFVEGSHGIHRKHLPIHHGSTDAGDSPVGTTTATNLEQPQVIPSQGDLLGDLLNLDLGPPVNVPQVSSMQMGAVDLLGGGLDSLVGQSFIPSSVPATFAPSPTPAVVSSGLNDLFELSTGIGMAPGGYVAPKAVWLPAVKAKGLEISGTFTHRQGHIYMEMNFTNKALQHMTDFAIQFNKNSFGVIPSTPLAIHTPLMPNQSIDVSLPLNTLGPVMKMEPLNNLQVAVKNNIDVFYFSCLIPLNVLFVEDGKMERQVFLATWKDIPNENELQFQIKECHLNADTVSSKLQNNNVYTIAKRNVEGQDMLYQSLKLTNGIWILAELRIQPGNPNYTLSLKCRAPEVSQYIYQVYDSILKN

As to `O=C(Nc1cccc(F)c1)c1ccccc1`, the GFP response vs DMSO was 99.4% (inactive) in [1] and 103% (inactive) in assay [3]. Moreover, the GFP response relative to DMSO in assay [2] was 97% (inactive); in assay [2] (measured here: daughter cell gate response) it was 97.5%; in assay [2] (measured here: mother cell gate response), 96.2%. The GFP response, % of DMSO in assay [4] was 95.9% (inactive); in [5], 98.8% (inactive); in [5] (setting [17]), 99.2%; in [5] (setting [18]), 88.2%.
For `O=C(Nc1cc(F)c(Br)cc1F)c1ccc(Cl)cc1`, the GFP response vs DMSO in [1] is 99.3% (inactive); in assay [1] (setting [17]), 93.3%; in [1] (setting [18]) it was 87.2%; in [3] it was 106% (inactive). The GFP response relative to DMSO in assay [2] is 97.7% (inactive). The GFP response, % of DMSO is 98.8% (inactive) in assay [4], 103% (inactive) in assay [5], 94% in assay [5] (setting [17]) and 94.9% in [5] (setting [18]).
`Nc1cccc2nc3ccccc3cc12` returned a double positive events in [6] of 60.9%. Moreover, in assay [6], the vesicle binding response was 235% (inactive). Also, the inhibition is 9.1% (inactive) in [7], 2.41% (inactive) in assay [11] and 2% (inactive) in assay [15]. Further, in [8], the superoxide response (% of plate) was 113% (inactive). For the same compound, the aptamer binding inhibition in assay [9] was 3% (inactive). Moreover, the response was 2.19% (inactive) in [10] and -17.4% (inactive) in assay [12]. Also, in assay [13], the binding (% of control) is 102% (inactive). In assay [14], the efflux inhibition (fraction of control) was -0.04 (inactive). Further, in [16], the differentiation response is -6.96% (inactive).
In the case of `CC(C)(C)C(=O)NC(=S)NNC(=O)c1sc2ccccc2c1Cl`, the GFP response vs DMSO is 116% (inactive) in assay [1] and 122% (inactive) in assay [3]. For the same compound, in [2], the GFP response relative to DMSO was 242% (active). Further, the GFP response, % of DMSO in assay [4] is 137% (inactive); in assay [5] it was 106% (inactive); in [5] (setting [17]), 90.5%; in [5] (setting [18]), 91.5%.
As to `CCc1cc2c3c(c(=O)oc2cc1O)CCCC3`, the double positive events in assay [6] turned out to be 67.8%. Also, in [6], the vesicle binding response is 257% (inactive). Further, the inhibition in [7] is -18.2% (inactive); in assay [11], -7.42% (inactive); in [15] it was 11% (inactive). Further, the superoxide response (% of plate) in [8] was 93.2% (inactive). In assay [9], the aptamer binding inhibition was 1% (inactive). In addition, the results for the response in assay [10] and in assay [12] were 1.88% (inactive) and 2.52% (inactive), respectively. Also, the binding (% of control) in [13] is 99.5% (inactive). The efflux inhibition (fraction of control) in assay [14] is -0.21 (inactive). Also, in assay [16], the differentiation response was 4% (inactive).
In assay [6], `COc1ccc2c(c1OC)C(=O)NC(C)=C(C(=O)OC(C)(C)C)C2O` (stereo not drawn) yielded a double positive events of 62.8%. In addition, the vesicle binding response in assay [6] was 192% (inactive). Moreover, the inhibition in assay [7] is 5.03% (inactive); in assay [11], -5.16% (inactive); in assay [15] it was 7% (inactive). Besides, in [8], the superoxide response (% of plate) was 97.2% (inactive). The aptamer binding inhibition in assay [9] was 4% (inactive). In addition, the response in [10] was 7.52% (inactive); in [12] it was 1.16% (inactive). Also, the binding (% of control) in assay [13] is 103% (inactive). Besides, the efflux inhibition (fraction of control) in assay [14] is 0.01 (inactive). Further, the differentiation response in [16] is 56.8% (active).
Regarding `Cc1csc(CCc2nc(C)cs2)n1`, the double positive events in [6] was 55.3%. Also, in assay [6], the vesicle binding response is 130% (inactive). The figures for the inhibition in [7], in assay [11] and in assay [15] were 2.93% (inactive), -2.65% (inactive) and 17% (inactive), respectively. The superoxide response (% of plate) in assay [8] is 108% (inactive). The aptamer binding inhibition in assay [9] is 1% (inactive). Besides, the response was -2.9% (inactive) in assay [10] and 0.13% (inactive) in assay [12]. The binding (% of control) in [13] is 102% (inactive). The efflux inhibition (fraction of control) in assay [14] was 0.01 (inactive). Also, the differentiation response in assay [16] was -4.57% (inactive).
For `CN(C)CCCN(C(=O)c1cccs1)c1nc(-c2ccccc2)cs1`, the figures for the GFP response vs DMSO in assay [1] and in assay [3] were 98% (inactive) and 102% (inactive), respectively. Besides, in assay [2], the GFP response relative to DMSO was 90.7% (inactive). Also, the GFP response, % of DMSO is 100% (inactive) in assay [4] and 101% (inactive) in [5].

Source of the values: PubChem BioAssay.
